Laboratory results: PubChem BioAssay (EPA / NIEHS)
The source made the active and inactive calls. Rule for the calls: active = hit-call score of the fitted dose curve at least 0.9, where 1 is the maximum; inactive = score below 0.9.

Key:
[1] = read-out: Low-density lipoprotein receptor (LDLR), LDLR (gene 3949); assay: BSK_CASM3C_LDLR: BioMAP Diversity Plus: CASM3C Assay for Low-density lipoprotein receptor (LDLR) Biomarker Activity (AID 2283045); conditions: primary human coronary artery smooth muscle cells; actives raise or lower the signal;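 note: LDLR protein level on the cell surface quantified by ELISA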
[2] = read-out: Monocyte Chemoattractant Protein-1 (MCP1), CCL2 (gene 6347); assay: BSK_CASM3C_MCP1: BioMAP Diversity Plus: CASM3C Assay for Monocyte Chemoattractant Protein-1 (MCP1) Biomarker Activity (AID 2283046); conditions: primary human coronary artery smooth muscle cells; actives raise or lower the signal;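 note: MCP-1 level quantified by ELISA 24 h after dosing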
[3] = BSK_CASM3C_Proliferation: Cell Proliferation Assessment in the BioMAP Diversity Plus: CASM3C Assay (AID 2283047); conditions: primary human coronary artery smooth muscle cells;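 note: sulforhodamine B total protein stain as relative cell number at 560 nm; sub-confluent cells exposed 48 h before staining; fitted both ways against DMSO so gain or loss of cell number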
[4] = read-out: Monokine induced gamma interferon (MIG), CXCL9 (gene 4283); assay: BSK_CASM3C_MIG: BioMAP Diversity Plus: CASM3C Assay for Monokine induced gamma interferon (MIG) Biomarker Activity (AID 2283048); conditions: primary human coronary artery smooth muscle cells; actives raise or lower the signal;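 note: MIG protein level measured by ELISA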
[5] = read-out: serum amyloid A (SAA), SAA1 (gene 6288); assay: BSK_CASM3C_SAA: BioMAP Diversity Plus: CASM3C Assay for serum amyloid A (SAA) Biomarker Activity (AID 2283049); conditions: primary human coronary artery smooth muscle cells; actives raise or lower the signal;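 note: SAA protein level quantified by ELISA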
[6] = BSK_CASM3C_SRB: Viability Assessment in the BioMAP Diversity Plus: CASM3C Assay (AID 2283050); conditions: primary human coronary artery smooth muscle cells;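 note: total protein by SRB staining as cytotoxicity measure in parallel cultures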
[7] = read-out: Thrombomodulin, THBD (gene 7056); assay: BSK_CASM3C_Thrombomodulin: BioMAP Diversity Plus: CASM3C Assay for Thrombomodulin Biomarker Activity (AID 2283051); conditions: primary human coronary artery smooth muscle cells; actives raise or lower the signal;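 note: thrombomodulin protein level measured by ELISA 24 h after dosing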
[8] = read-out: Tissue Factor, F3 (gene 2152); assay: BSK_CASM3C_TissueFactor: BioMAP Diversity Plus: CASM3C Assay for Tissue Factor Biomarker Activity (AID 2283052); conditions: primary human coronary artery smooth muscle cells; actives raise or lower the signal;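 note: cell surface tissue factor protein level read by ELISA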
[9] = read-out: Interferon-gamma inducible Protein 10 (IP10), CXCL10 (gene 3627); assay: BSK_hDFCGF_IP10: BioMAP Diversity Plus: hDFCGF Assay for Interferon-gamma inducible Protein 10 (IP10) Biomarker Activity (AID 2283053); conditions: primary human foreskin fibroblasts; actives raise or lower the signal
Procedure, shortened: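 Human foreskin fibroblast primary cells (hDFCGF system) were dosed with chemical and assayed at 24 h; IP-10 measured by ELISA. Activity fitted bidirectionally relative to DMSO negative control as baseline.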

[10] = read-out: Urokinase-type plasminogen activator receptor (uPAR), PLAUR (gene 5329); assay: BSK_CASM3C_uPAR: BioMAP Diversity Plus: CASM3C Assay for Urokinase-type plasminogen activator receptor (uPAR) Biomarker Activity (AID 2283054); conditions: primary human coronary artery smooth muscle cells; actives raise or lower the signal;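 note: cell-surface uPAR protein level quantified by ELISA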
[11] = read-out: Vascular cell adhesion molecule 1 (VCAM1), VCAM1 (gene 7412); assay: BSK_CASM3C_VCAM1: BioMAP Diversity Plus: CASM3C Assay for Vascular cell adhesion molecule 1 (VCAM1) Biomarker Activity (AID 2283055); conditions: primary human coronary artery smooth muscle cells; actives raise or lower the signal;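 note: VCAM-1 protein level quantified by ELISA on the cells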
[12] = read-out: Collagen III, COL3A1 (gene 1281); assay: BSK_hDFCGF_CollagenIII: BioMAP Diversity Plus: hDFCGF Assay for Collagen III Biomarker Activity (AID 2283056); conditions: primary human foreskin fibroblasts; actives raise or lower the signal
Procedure, shortened: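 Human foreskin primary fibroblasts were exposed to test chemicals for 24 h, after which collagen III was quantified by ELISA. Activity was fitted bidirectionally against DMSO as negative control and baseline.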

[13] = read-out: Epidermal growth factor receptor (EGFR), EGFR (gene 1956); assay: BSK_hDFCGF_EGFR: BioMAP Diversity Plus: hDFCGF Assay for Epidermal growth factor receptor (EGFR) Biomarker Activity (AID 2283057); conditions: primary human foreskin fibroblasts; actives raise or lower the signal
Procedure, shortened: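 Primary human foreskin fibroblasts were exposed to compound for 24 h, after which cell-surface EGFR was quantified by ELISA. Activity was fitted bidirectionally against the DMSO negative control as baseline.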

[14] = read-out: Interleukin-8 (IL8), CXCL8 (gene 3576); assay: BSK_hDFCGF_IL8: BioMAP Diversity Plus: hDFCGF Assay for Interleukin-8 (IL8) Biomarker Activity (AID 2283058); conditions: primary human foreskin fibroblasts; actives raise or lower the signal
Procedure, shortened: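 hDFCGF human dermal fibroblasts; 24 h chemical exposure; IL-8 by ELISA; bidirectional curve fit vs DMSO baseline; gain or loss of signal scored.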

[15] = BSK_hDFCGF_Proliferation: Cell Proliferation Assessment in the BioMAP Diversity Plus: hDFCGF Assay (AID 2283059); conditions: primary human foreskin fibroblasts;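 note: curves fitted for both rise and fall of signal versus DMSO baseline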
Procedure, shortened: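 This proliferation readout used SRB total-protein staining of human foreskin fibroblasts […], normalized to DMSO with bidirectional curve fitting.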

[16] = read-out: Macrophage colony-stimulating factor (MCSF), CSF1 (gene 1435); assay: BSK_hDFCGF_MCSF: BioMAP Diversity Plus: hDFCGF Assay for Macrophage colony-stimulating factor (MCSF) Biomarker Activity (AID 2283060); conditions: primary human foreskin fibroblasts; actives raise or lower the signal
Procedure, shortened: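 Human foreskin primary fibroblasts were treated with test chemical for 24 h, and M-CSF was then measured by ELISA. Data were fitted bidirectionally against DMSO as the negative control and activity baseline.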

[17] = BSK_hDFCGF_SRB: Viability Assessment in the BioMAP Diversity Plus: hDFCGF Assay (AID 2283061); conditions: primary human foreskin fibroblasts;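 note: cells exposed to compound for 24 h before the read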
Procedure, shortened: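 Human foreskin primary fibroblasts were treated with compound and assessed 24 h after dosing. Total protein was measured by sulforhodamine B staining (0.1% SRB after 10% TCA fixation, 560 nm read) as a cytotoxicity marker, with bidirectional fitting against DMSO baseline.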

[18] = read-out: TIMP metallopeptidase inhibitor 1 (TIMP1), TIMP1 (gene 7076); assay: BSK_hDFCGF_TIMP1: BioMAP Diversity Plus: hDFCGF Assay for TIMP metallopeptidase inhibitor 1 (TIMP1) Biomarker Activity (AID 2283062); conditions: primary human foreskin fibroblasts; actives raise or lower the signal
Procedure, shortened: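 Primary human foreskin fibroblasts in the hDFCGF system were dosed with compound for 24 h, then TIMP-1 was measured by ELISA. Activity was fitted bidirectionally relative to DMSO control; parallel SRB staining assessed cytotoxicity.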

[19] = read-out: Monokine induced gamma interferon (MIG), CXCL9 (gene 4283); assay: BSK_hDFCGF_MIG: BioMAP Diversity Plus: hDFCGF Assay for Monokine induced gamma interferon (MIG) Biomarker Activity (AID 2283063); conditions: primary human foreskin fibroblasts; actives raise or lower the signal
Procedure, shortened: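 ELISA read-out of MIG from primary human dermal fibroblasts 24 h post-dosing. Gain or loss of signal fitted bidirectionally, DMSO as baseline.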

[20] = read-out: Matrix Metallopeptidase 1 (MMP1), MMP1 (gene 4312); assay: BSK_hDFCGF_MMP1: BioMAP Diversity Plus: hDFCGF Assay for Matrix Metallopeptidase 1 (MMP1) Biomarker Activity (AID 2283064); conditions: primary human foreskin fibroblasts; actives raise or lower the signal
Procedure, shortened: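 Primary human foreskin fibroblasts in the hDFCGF system were dosed with test chemical, and MMP1 was measured by ELISA 24 h later. Values come from bidirectional curve fitting against the DMSO baseline.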

Measured: outcome

O=C(O)C(Cl)(Cl)Cl
inactive: all assays above

ClCC(Cl)CCl
inactive: all assays above

COC(=O)Cc1ccccc1
inactive: all assays above
